{"source": "PubChem BioAssay"}
{"test_system": "Sonic hedgehog protein (Shh)", "experiment": "Sonic hedgehog microarray binding compounds – biochemical, small-molecule microarray, 635/667 nm fluorescence, primary screen (AID 1151);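 also: Shh protein binding to compounds spotted on small-molecule microarray slides; score combines spot fluorescence intensity with signal-to-noise across triplicate slides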", "conditions": "635 nm fluorescence, higher = more signal"}
{"smiles": "CO[C@H]1COC(=O)CC=C[C@H](C)[C@@H](OC)COC(=O)CC=C[C@@H]1C", "composite z-score": 1.32}
{"smiles": "COCCOC(=O)N1C(=O)[C@@]2(c3cc(C#CCCO)ccc31)[C@H](C(=O)N1CCCCCCC1)[C@H]1C(=O)O[C@H](c3ccccc3)[C@H](c3ccccc3)N1[C@@H]2c1ccc(O)cc1", "composite z-score": 1.06}
{"smiles": "Cc1ccc(N2C(=O)c3ccccc3[C@@H](C(=O)NCc3ccccc3)[C@@H]2c2ccc(CO)cc2)nc1", "composite z-score": 0.311}
{"smiles": "CC(=O)NCCCC[C@@H]1NC(=O)[C@@H]2C[C@H](C(=O)NCCCCCNC(=O)CS)[C@H](c3ccc(O)cc3)N2C1=O", "composite z-score": 1.49}
{"smiles": "O=C(CS)NCCCCCNC(=O)[C@H]1C[C@H]2C(=O)N3CCC[C@H]3C(=O)N2[C@H]1c1ccc(O)cc1", "composite z-score": 1.63}
{"smiles": "C[C@@H]1CC[C@H]2C(=O)N3CCC[C@H]3C(=O)N2[C@H]1c1ccc(Br)cc1", "composite z-score": -0.0312}
{"smiles": "O=C1O[C@@H](c2ccccc2)[C@@H](c2ccccc2)N2[C@@H](c3ccc(O)cc3)[C@]3(C(=O)Nc4ccc(C#CC5(O)CCCCCC5)cc43)[C@@H](C(=O)Nc3nc4ccccc4s3)[C@H]12", "composite z-score": 0.741}
{"smiles": "C[N+](C)(C)CCCC[C@@H]1NC(=O)[C@H]2C[C@@H](C(=O)NCc3ccc(F)cc3)[C@@H](c3cccc(OCCO)c3)N2C1=O", "composite z-score": 1.4}
{"smiles": "CO[C@H]1COC(=O)[C@H](Cc2ccccc2)NC(=O)CC=C[C@@H](C)[C@H](OC)COC(=O)CC=C[C@@H]1C", "composite z-score": 0.549}
{"smiles": "COC(=O)c1c(CC[C@@H](CO)NC(=O)N[C@H](Cn2cc(-c3cncn3C)nn2)C(C)C)oc(C(C)=O)c1C(=O)OC", "composite z-score": 0.75}
